# Shown are actives, neighbours in structure and some others; about 2.4% of the full set was active somewhere.
# FEN1 inh-1: inhibitors of human flap endonuclease 1. P39748. Recombinant FEN1 flap cleavage, fluorescence, 15 min. Potency, µM (doses to about 114 µM), for the others: at the highest dose activity change, negative = inhibition, hits mostly inhibitors. actives 0.35% (n = 390,000). AID 588795; further: on the % scale 0 is the no-effect control and ±100 the full control effect; nearly all actives have a fitted effect of over 65% in size
#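 Potency values derive from four-parameter Hill fits of normalized qHTS data. The reaction used 10 nM FEN1 preincubated 15 min at room temperature with compound, then 50 nM DNA substrate, read at 0 and 15 min.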
# Pol kappa inh-1: inhibitors of human DNA polymerase kappa | Q9UBT6 | purified Pol kappa, fluorescent DNA synthesis assay, 10 min | Potency, µM (highest dose often 107 µM), for inactives: at the top dose activity, negative = inhibition, actives largely listed as inhibitors | actives 0.53% (n = 400,000) | AID 588579; further: on the % scale 0 is the no-effect control and ±100 the full control effect
#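 10 nM Pol kappa was preincubated with compounds for 15 min at room temperature. Reaction started with 50 nM (final) substrate. Fluorescence read kinetically at 0 and 10 min.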
# Pol iota inh: blocks human DNA polymerase iota activity; Q9UNA4; Pol iota fluorescent replication assay, 10 min; Potency, µM (doses to about 115 µM), for the others: at the top dose activity, negative = inhibition, actives largely listed as inhibitors; AID 588590; actives 1% (n = 390,000)
#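 Pol iota at 10 nM preincubated 15 min with compounds at room temperature; reaction started with fluorescent substrate, 50 nM final. Fluorescence read kinetically at 0 and 10 min; buffer-only wells as negative control.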
# WRN helicase inh-1: blocks human WRN helicase | AID 651768 | Q14191 | Potency, µM (doses to about 114 µM), without a hit: top-dose activity change, negative = inhibition, usual class: inhibitors | WRN helicase unwinding, fluorescent forked duplex, kinetic | actives 0.46% (n = 360,000); further: on the % scale 0 is the no-effect control and ±100 the full control effect; nearly all actives have a fitted effect of over 55% in size
#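 Screening of the MLSMR collection measured strand separation of a quenched forked DNA duplex (100 nM) by 20 nM WRN with 2 mM ATP, all final. Compounds were preincubated with enzyme 15 min at room temperature.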
# Pol beta inh: inhibitors of human DNA polymerase beta | P06746 | Potency, µM (top dose mostly 114 µM), without a hit: at the highest dose activity change, negative = inhibition, actives largely listed as inhibitors | Pol beta primer extension/strand displacement, fluorescence kinetic | actives 1.3% (n = 340,000); further: on the % scale 0 is the no-effect control and ±100 the full control effect
#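 Reaction started by 50 nM substrate onto compound-treated Pol beta (10 nM, 15 min preincubation, room temperature); plates read at 0 min and 10 min. Normalized concentration-effect data fitted by four-parameter Hill equation.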
# Pol eta inh-1: blocks human DNA polymerase eta activity | recombinant Pol eta, fluorescent DNA replication assay | actives 1.2% (n = 390,000) | Q9Y253 | Potency, µM (doses to about 114 µM), for inactives: at the highest dose activity change, negative = inhibition, actives largely listed as inhibitors; further: on the % scale 0 is the no-effect control and ±100 the full control effect
#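 Pol eta at 10 nM preincubated with compounds 15 min at room temperature; reaction started with fluorescent substrate (50 nM final) and read kinetically at 0 and 10 min.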
# TbPGK inh: TbPGK inhibition, hit validation; shares compounds with Pol kappa inh-1; TbPGK coupled GAPDH assay, Kinase-Glo luminescence; Potency, µM (highest dose often 57.5 µM), inactives show at the top dose activity change, negative = inhibition, usual class: inhibitors; actives 79% (n = 500); further: on the % scale 0 is the no-effect control and ±100 the full control effect; nearly all actives have a fitted effect of over 65% in size
# POLI cherry-pick: Inhibitors of human DNA polymerase iota, confirmation. shares compounds with Pol kappa inh-1. Potency, µM, most hits filed as inhibitors. actives 77% (n = 1,500). Pol iota primer extension, TAMRA/BHQ fluorescence
# Pol kappa inh-2: confirmation of human DNA polymerase kappa inhibitors. shares compounds with Pol eta inh-1. purified Pol-kappa, fluorescent strand-displacement substrate. Potency, µM, hits mostly inhibitors. actives 76% (n = 920)
# Pol eta inh-2: confirmation of human DNA polymerase eta inhibitors; shares compounds with Pol eta inh-1; actives 64% (n = 2,600); Potency, µM, actives largely listed as inhibitors; Pol eta primer extension, TAMRA/BHQ fluorescence, 10 min
# FEN1 inh-2: FEN1 inhibition, cherry-pick retest; shares compounds with FEN1 inh-1; FEN1 flap cleavage, TAMRA/BHQ2 fluorogenic DNA substrate; Potency, µM, actives largely listed as inhibitors; actives 79% (n = 880); further: nearly all actives have a fitted effect of over 60% in size
# WRN helicase inh-2: WRN helicase inhibition, cherry-pick retest; shares compounds with WRN helicase inh-1; WRN helicase DNA unwinding, fluorescence kinetic; Potency, µM (doses to about 57.1 µM), inactives show at the top dose activity, negative = inhibition, usual class: inhibitors; actives 63% (n = 610); AID 720497; further: nearly all actives have a fitted effect of over 65% in size
# TO DNA binding: counter-screen for WRN helicase inhibitors: DNA binding; shares compounds with WRN helicase inh-1; thiazole orange DNA binding displacement, fluorescence; Potency, µM (highest dose often 57.1 µM), for the others: at the top dose activity change, negative = inhibition, most hits filed as inhibitors; actives 10% (n = 610); AID 720499;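 further: drop in dye fluorescence marks compound binding to DNA; on the % scale 0 is the no-effect control and ±100 the full control effect; nearly all actives have a fitted effect of over 60% in size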
# BLM helicase inh: blocks human BLM helicase in WRN counterscreen. shares compounds with WRN helicase inh-1. Recombinant BLM helicase DNA unwinding, red fluorescence. Potency, µM (highest dose often 57.1 µM), inactives show at the top dose activity change, negative = inhibition, actives largely listed as inhibitors. actives 60% (n = 610). AID 720503; further: nearly all actives have a fitted effect of over 60% in size
# * hit, by the source's call; i = inactive; ? = inconclusive; nt = no result given; [ ] = dose if it differs, or a comment. The call rests on the fitted dose curve; in most records, active means well fitted curve in the direction sought with a large enough effect; inconclusive means small, poorly fitted or top-dose-only effect, or another doubt; inactive means no such curve, though single readings can be large; an effect the other way counts as inactive or inconclusive. Potency means the concentration at half of the fitted maximal effect.
SMILES,FEN1 inh-1,Pol kappa inh-1,Pol iota inh,WRN helicase inh-1,Pol beta inh,Pol eta inh-1,POLI cherry-pick,Pol eta inh-2,FEN1 inh-2,WRN helicase inh-2,TO DNA binding,BLM helicase inh,others
CN(C)c1ncc(C2=C(Cl)C(=O)C(N3CCCC3)=C(Cl)C2=O)s1,50µM*,28µM*,7.9µM*,9.5µM*,nt,20µM*,38*,34*,nt,?,?,7.6µM*,
CC1O[C@@H](OC2C(COC3OC(CO)C(O)[C@H](O)C3O)OC(OC3CC[C@]4(C)C(CC[C@@]5(C)[C@@H]4CC=C4[C@@H]6CC(C)(C)CC[C@]6(CO)C(O)C[C@]45C)C3(C)C)C(O)C2O)C(O)C(O)C1O (some centres undefined),-13%,-5%,-6%,-1%,nt,-7%,nt,nt,nt,nt,nt,nt,
COc1ccc(NC(=O)/C(C#N)=C\c2ccc(OCc3ccc(C(=O)O)cc3)c(OC)c2)cc1,?,-4%,32µM*,35µM*,8%,?,?,?,nt,-27%,?,?,
Oc1ccc(/C=N/N=C/c2ccc(O)c(O)c2)cc1O,?,0.89µM*,1.3µM*,0.75µM*,0.45µM*,0.71µM*,6.7*,4.3*,nt,0.61µM*,-16%,1.1µM*,TbPGK inh=1.3µM*;Pol kappa inh-2=4.7*
O=C1/C(=C\c2ccc(O)cc2)SC(=S)N1c1cccnc1,?,-60%,?,-10%[11.6 µM],?,?,?,nt,nt,nt,nt,nt,
CN(C)S(=O)(=O)c1ccc(N=Cc2c(C(F)(F)F)[nH][nH]c2=O)cc1,1%,-1%,16%,-2%,29%,-1%,nt,nt,nt,nt,nt,nt,
COc1cc(/C=C2\CC/C(=C\c3cc(OC)c(O)c(OC)c3)C2=O)cc(OC)c1O,6.3µM*,10µM*,2.8µM*,11µM*,4.5µM*,1.8µM*,27*,9.5*,8.5*,3.4µM*,6.1µM*,5.4µM*,
O=C(NCCCN1CCOCC1)c1cc(-c2ccco2)nc2ccccc12,?,79µM*,10µM*,50µM*,nt,11µM*,34*,38*,nt,nt,nt,nt,Pol kappa inh-2=17*
CC(C)c1ccc(N2C(=O)/C(=C/N(C)C)SC2=S)cc1,32µM*,?,7.9µM*,20µM*,?,?,4.2*,3*,30*,12µM*,-20%,14µM*,Pol kappa inh-2=30*
Cc1ccnc(NC(c2ccccc2)c2ccc3cccnc3c2O)c1 (centres undefined),-18%,-6%,87%,-7%,nt,-18%,nt,nt,nt,nt,nt,nt,

# From PubChem BioAssay
